Among the data in PubChem BioAssay (EPA / NIEHS) are outcome and AC50 values, retold here.

Results filed as inconclusive are left out. Activity calls are given as the source filed them. How the source made its calls, unless noted: active means hit-call score of the fitted dose curve at least 0.9, where 1 is the maximum; inactive means score below 0.9.

A short description of assay [1]: CCTE_Shafer_MEA_dev_firing_rate_mean: CCTE's Neural Network Formation Assay for Mean Firing Rate, Shafer Lab (AID 2284031).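 On AC50: curve fitted for loss of firing so AC50 reflects decreased mean firing rate.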 Summed up:
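Primary rat cortical neurons on 48-well MEA plates, exposed from plating day 0 with dosing renewed on DIV 5 and 9. Mean well firing rate over active electrodes, recorded days 5, 7, 9, 12, summarised as trapezoidal AUC.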

Assay [2] is described as follows: CCTE_Shafer_MEA_dev_per_burst_spike_percent: CCTE's Neural Network Formation Assay for Percent of Spikes in a Burst, Shafer Lab (AID 2284032).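 On AC50: fitted as a decrease in burst spike percentage below DMSO baseline.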 The method, boiled down: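 Rat primary cortical neurons on 16-electrode MEA wells, dosed from plating day 0 for 12 days with renewal on DIV 5 and 9; spikes-in-bursts percentage averaged over bursting electrodes, collapsed as AUC across days 5, 7, 9, 12; loss direction versus DMSO.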

Assay [3] in a line: CCTE_Shafer_MEA_dev_burst_rate: CCTE's Neural Network Formation Assay for Burst Rate, Shafer Lab (AID 2284042). Summed up: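 Developmental network assay measuring how 12-day exposure of rat cortical neuron cultures alters bursting on extracellular MEA recordings. Values are AUC of well-mean burst rate across four recording days, relative to DMSO vehicle.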
In assay [4] the target is Estrogen receptor (Homo sapiens) (UniProt P03372). In words: CCTE_Deisenroth_AIME_96WELL_LUC_Active: CCTE's 96-well Estrogen Receptor Transactivation Assay with AIME metabolic competence (ERTA luciferase; metabolism positive), Deisenroth Lab (AID 2284023; active means hit-call score of the fitted dose curve at least 0.9, where 1 is the maximum). Summed up: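 Chemicals pre-incubated 2 h with alginate-immobilized phenobarbital/beta-naphthoflavone-induced male Sprague Dawley rat liver S9, then medium transferred to VM7Luc4E2 cells for 24 h luciferase read-out. 10-point series 0.002 - 200 uM; fitted relative to 17beta-estradiol.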
Sequence of Estrogen receptor (Homo sapiens) (P03372 whole entry, looked up): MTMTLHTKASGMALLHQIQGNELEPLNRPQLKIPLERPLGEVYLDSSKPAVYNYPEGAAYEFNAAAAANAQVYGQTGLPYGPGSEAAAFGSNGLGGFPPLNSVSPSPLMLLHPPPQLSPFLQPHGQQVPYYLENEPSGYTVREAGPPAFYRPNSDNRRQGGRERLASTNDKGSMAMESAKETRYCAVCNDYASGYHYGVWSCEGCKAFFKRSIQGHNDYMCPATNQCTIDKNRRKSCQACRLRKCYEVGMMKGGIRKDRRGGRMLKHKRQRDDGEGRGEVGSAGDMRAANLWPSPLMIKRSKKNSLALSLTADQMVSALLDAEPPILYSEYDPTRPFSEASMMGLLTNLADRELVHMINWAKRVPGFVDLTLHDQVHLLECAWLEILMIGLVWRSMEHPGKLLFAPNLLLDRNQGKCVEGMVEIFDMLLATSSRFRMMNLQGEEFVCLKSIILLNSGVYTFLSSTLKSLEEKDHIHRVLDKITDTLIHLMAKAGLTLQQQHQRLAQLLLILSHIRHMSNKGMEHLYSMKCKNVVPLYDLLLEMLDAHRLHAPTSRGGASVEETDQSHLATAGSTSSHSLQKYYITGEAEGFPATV

Assay [5] has the same target. Nature of the assay: CCTE_Deisenroth_AIME_96WELL_LUC_Inactive: CCTE's 96-well Estrogen Receptor Transactivation Assay without AIME metabolic competence (ERTA luciferase; metabolism negative), Deisenroth Lab (AID 2284025; active means hit-call score of the fitted dose curve at least 0.9, where 1 is the maximum). The method, boiled down:
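VM7Luc4E2 breast cells, luciferase read 24 h after dosing with medium pre-incubated 2 h on alginate-water lids (metabolism negative). 10-point series 0.002–200 uM, single technical replicate, n≥4; fit relative to 17beta-estradiol.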

Assay [6] is described as follows: CCTE_Deisenroth_AIME_96WELL_CTox_Active: Cytotoxicity Assessment (CTOX) in CCTE's 96-well Estrogen Receptor Transactivation Assay with AIME metabolic competence (metabolism positive), Deisenroth Lab (AID 2284028; active means hit-call score of the fitted dose curve at least 0.9, where 1 is the maximum). The method, boiled down:
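Chemicals (0.002–200 uM) were first incubated 2 h with alginate-immobilized phenobarbital/beta-naphthoflavone-induced male rat liver S9; conditioned medium then went onto VM7Luc4E2 cells for 24 h, with viability read by protease-substrate fluorescence, fitted bidirectionally.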

Assay [7] is described as follows: CCTE_Deisenroth_AIME_96WELL_CTox_Inactive: Cytotoxicity Assessment (CTOX) in CCTE's 96-well Estrogen Receptor Transactivation Assay without AIME metabolic competence (metabolism negative), Deisenroth Lab (AID 2284029; active means hit-call score of the fitted dose curve at least 0.9, where 1 is the maximum). Summed up:
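Chemicals (0.002 - 200 uM, 10 points) incubated 2 h with alginate-water microspheres (no S9), then medium moved onto VM7Luc4E2 cells for 24 h. Viability by protease-substrate cleavage to fluorescent probe; bidirectional fitting.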

The nature of assay [8]: CCTE_Shafer_MEA_dev_active_electrodes_number: CCTE's Neural Network Formation Assay for Number of Active Electrodes, Shafer Lab (AID 2284040; active means hit-call score of the fitted dose curve at least 0.9, where 1 is the maximum;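 on AC50: potency for loss of active electrodes versus DMSO so lower counts are hits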). Summed up: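 Primary rat cortical neurons on 16-electrode MEA wells, exposed from day 0 through day 12 with compound renewed at DIV 5 and 9 feeds. Active electrodes (mean firing ≥5 spikes/min) counted at DIV 5, 7, 9, 12; trapezoidal AUC across days, loss-of-signal versus DMSO.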

Assay [9] has as its target Estrogen receptor (Homo sapiens) (UniProt P03372). In words: CCTE_Deisenroth_AIME_384WELL_LUC_Inactive: CCTE's 384-well Estrogen Receptor Transactivation Assay without AIME metabolic competence (ERTA luciferase; metabolism negative), Deisenroth Lab (AID 2284038; active means hit-call score of the fitted dose curve at least 0.9, where 1 is the maximum;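 further: VM7Luc4E2 breast cells given medium preincubated 2 h with S9-free microspheres; hits raise estrogen receptor luciferase signal so potencies reflect agonists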). The method, boiled down: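 Metabolism-negative mode: chemicals (10-point, 0.002–200 uM) held 2 h with alginate-water microspheres, then conditioned medium applied to VM7Luc4E2 cells for 24 h. Luciferase induction referenced to 17beta-estradiol.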

A short description of assay [10]: CCTE_Deisenroth_AIME_384WELL_CTox_Inactive: Cytotoxicity Assessment (CTOX) in CCTE's 384-well Estrogen Receptor Transactivation Assay without AIME metabolic competence (metabolism negative), Deisenroth Lab (AID 2284039; active means hit-call score of the fitted dose curve at least 0.9, where 1 is the maximum;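 further: cell viability via live-cell protease substrate cleaved to fluorescent probe; cells exposed 24 h to medium preincubated 2 h with alginate-water beads without S9; loss of fluorescence signal means loss of viability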). The method, boiled down: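 Fluorescence from a live-cell protease substrate, read after 24 h in VM7Luc4E2 cells, indicated viability. Test medium came from a 2 h AIME step without hepatic S9 (alginate-water microspheres); concentrations spanned 0.002 - 200 uM, single technical replicate per run.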

Assay [11] concerns the target Estrogen receptor (Homo sapiens) (UniProt P03372). In words: CCTE_Deisenroth_AIME_384WELL_LUC_Shift: CCTE's 384-well Estrogen Receptor Transactivation Assay with AIME metabolic competence data shift (ERTA luciferase; difference in metabolism positive and negative), Deisenroth Lab (AID 2284041).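 Further: shift is response with S9 minus without S9 so positive means metabolism raised ER signal.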 The method, boiled down: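 Here, parent compounds undergo 2 h phase I metabolism by PB/BNF-induced rat S9 before 24 h transactivation in VM7Luc4E2 cells; the curve models S9-positive minus S9-negative response over a 10-point series.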

Assay [12] can be described thus: CCTE_Shafer_MEA_acute_burst_percentage_mean: CCTE's Neural Acute Assay for Percentage of Spikes in a Burst, Shafer Lab (AID 2284017).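 Further: curve fitted for loss of signal so potency reflects decreased burst percentage.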 The method, boiled down: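 Compounds were tested at 0.03-40 uM on primary rat cortical neuron networks grown over microelectrodes, with at least three wells per compound. Spontaneous firing was recorded for 40 min before and 40 min after dosing, and the change in burst percentage was computed per well.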

Assay [13] can be described thus: CCTE_Shafer_MEA_acute_burst_percentage_std: CCTE's Neural Acute Assay for Standard Deviation of Burst Percentage, Shafer Lab (AID 2284018).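 Further: fitted in the negative direction so actives lower burst percentage SD.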 Summed up: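 Primary rat cortical neurons on 16-electrode MEA wells were recorded 40 min at baseline (DIV 13 or 15), then 40 min after compound (0.03-40 uM), at 37 C. Well value is SD across electrodes of spikes-in-bursts/total spikes; endpoint is percent change, DMSO-referenced.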

Assay [14] can be described thus: CCTE_Shafer_MEA_acute_per_network_burst_spike_number_mean: CCTE's Neural Acute Assay for Average Number of Spikes in a Network Burst, Shafer Lab (AID 2284019). The method, boiled down: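 Primary rat cortical neurons on 16-electrode MEA wells, DIV 13 or 15, 37 C; 40-min baseline then 40-min recording with compound (0.03-40 uM). Spikes per network burst (total spikes/number of bursts) expressed as percent change from baseline, DMSO reference.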

Assay [15] in a line: CCTE_Shafer_MEA_acute_per_network_burst_spike_number_std: CCTE's Neural Acute Assay for Standard Deviation of Number of Spikes in a Network Burst, Shafer Lab (AID 2284020).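 Further: fitted for decrease in spike-number SD versus DMSO so actives lower it.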 Summed up: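 Primary rat cortical neurons on 48-well MEAs (16 electrodes/well) recorded at DIV 13 or 15: 40-min baseline, then 40 min with compound (0.03-40 uM), 37 C. Value is percent change in SD of spikes per network burst, relative to DMSO.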

Assay [16] is described as follows: CCTE_Shafer_MEA_acute_per_network_burst_electrodes_number_mean: CCTE's Neural Acute Assay for Mean Number of Electrodes in a Network Burst, Shafer Lab (AID 2284021).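 Further: curves fitted for decreases only so hits reduce electrodes per burst.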 The method, boiled down:
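Cultures of rat cortex neurons were exposed on DIV 13 or 15 to compounds at 0.03-40 uM in at least three wells each. Activity over 40 min before and 40 min after exposure at 37 C gave the percent change in electrodes per network burst.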

Assay [17] can be described thus: CCTE_Shafer_MEA_acute_network_burst_percentage: CCTE's Neural Acute Assay for Percentage of Network Bursts, Shafer Lab (AID 2284022).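 Further: curves fitted for loss so actives lower network burst percentage.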 Summed up: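 Cortical neurons from rat were grown over microelectrode arrays and used on day 13 or 15 in vitro. Wells with at least 10 active electrodes received test chemical at 0.03-40 uM. Activity during 40 min of exposure was compared with the preceding 40-min baseline.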

Assay [18] in a line: CCTE_Shafer_MEA_acute_cross_correlation_area: CCTE's Neural Acute Assay for Area of Cross Correlation, Shafer Lab (AID 2284024).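 Further: area under pooled inter-electrode spike cross-correlation near zero lag as percent change from own baseline; curves fitted for loss of cross-correlation area so actives lower synchrony.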 The method, boiled down: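 Acute exposure of mature rat cortical networks (day 13 or 15 post-plating) to 0.03-40 uM compound. Spontaneous spiking on MEA, 40 min pre- and post-dose at 37 C.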
Assay [19] in a line: CCTE_Shafer_MEA_acute_cross_correlation_HWHM: CCTE's Neural Acute Assay for Cross Correlation at Half Width at Half Maximum, Shafer Lab (AID 2284026).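 Further: hits are a decrease in cross-correlogram half width relative to DMSO.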 The method, boiled down: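 Primary cortex (rat), MEA, DIV 13/15; compound 0.03-40 uM; 40 min pre + 40 min post at 37 C; spike threshold 8x rms; wells need ≥10 active electrodes; endpoint = % change in cross-correlogram HWHM vs baseline, DMSO negative control.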

Assay [20] can be described thus: CCTE_Shafer_MEA_acute_synchrony_index: CCTE's Neural Acute Assay for Synchrony, Shafer Lab (AID 2284027).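 Further: network synchrony index of spontaneous spiking in primary rat cortical neurons on MEAs; fitted for loss of signal so actives lower synchrony relative to DMSO.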 The method, boiled down:
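Primary rat cortical neurons on 48-well MEAs, dosed at 0.03–40 uM on DIV 13 or 15. Spikes are recorded for 40 min at 37C before and after exposure, and synchrony index (0–1) is expressed as percent change from baseline per well.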

Regarding `CO[Si](C)(CCC(F)(F)C(F)(F)C(F)(F)C(F)(F)C(F)(F)C(F)(F)F)OC`, the result in [1], in assay [2] and in assay [3] was inactive.
What is called AC50 is the concentration giving half of the maximal activity seen. In the case of `CCCCC(CC)COC(=O)c1ccc(N(C)C)cc1` (centres undefined), the call in assay [4], in assay [6] and in assay [7] was inactive. The AC50 in assay [5] was 16200 nM (active).
For the compound `C=CC(=O)OCC(F)(F)C(F)(F)C(F)(F)COC(=O)C=C`, the concentration at half-maximal activity (AC50) is 4710 nM (active) in [1], 4390 nM (active) in [2] and 4250 nM (active) in assay [8]. In assay [3], the outcome was inactive.
As to `O=S(=O)(O)CCC(F)(F)C(F)(F)C(F)(F)C(F)(F)F`, the outcome in assay [1], in assay [2], in assay [8] and in assay [3] was inactive.
In the case of `N#Cc1ccccc1O`, the outcome in [9], in assay [10] and in assay [11] was inactive.
`CC(C)(C)c1cc(Cc2cc(C(C)(C)C)c(O)c(C(C)(C)C)c2)cc(C(C)(C)C)c1O`: the compound was classed as inactive in [9] and in [11].
Regarding `O=S(=O)(O)CCC(F)(F)C(F)(F)C(F)(F)C(F)(F)C(F)(F)C(F)(F)C(F)(F)C(F)(F)F`, the outcome in [1], in [2] and in [3] was inactive.
For `OCCCCC(F)(F)C(F)(F)C(F)(F)C(F)(F)F`, the compound was called inactive in assay [1], in assay [2], in [8] and in assay [3].
Consider `CCCCCCCC/C=C\CCCCCCCC(=O)N(C)CC(=O)O`, for which the outcome in assay [10] and in assay [11] was inactive.
Take `CCN=C1C=CC(=C(c2ccc(N(CC)CC)cc2)c2ccc(N(CC)CC)cc2)c2ccccc21`: the concentration at half-maximal activity (AC50) was 549 nM (active) in assay [12]; 718 nM (active) in assay [15]; 498 nM (active) in [16]; 762 nM (active) in assay [17]; 302 nM (active) in assay [18]; 883 nM (active) in assay [19]. Further, the figures for the AC50 in assay [20] and in assay [10] were 541 nM (active) and 57300 nM (active), respectively. Further, the compound was called inactive in assay [13], in assay [14] and in assay [11].
In the case of `CC(=O)CCC(C)C`, the call in [9], in assay [10] and in [11] was inactive.
With `CCOC(OCC)OCC`, the outcome in assay [9] and in assay [11] was inactive.
Take `OCC(F)(F)C(F)(F)C(F)(F)C(F)(F)C(F)(F)C(F)(F)CO`: the compound was classed as inactive in assay [1], in assay [2] and in [3]. Besides, the concentration at half-maximal activity (AC50) in assay [8] is 650 nM (active).
In the case of `OCC(F)(F)C(F)(F)C(F)(F)CO`, the compound was called inactive in assay [1], in assay [2], in [8] and in assay [3].
Consider `O=C(O)C(F)(F)C(F)(F)C(F)(F)OC(F)(F)F`, for which the compound was called inactive in assay [1], in assay [2] and in assay [3].
With `CC(C)OC=O`, the outcome in assay [9], in [10] and in assay [11] was inactive.
